Reference: the supplement of paper PMC4022240
± gives the standard deviation.

T1: HaloTag-ATRX ADD domain (163-292)
T1 chain: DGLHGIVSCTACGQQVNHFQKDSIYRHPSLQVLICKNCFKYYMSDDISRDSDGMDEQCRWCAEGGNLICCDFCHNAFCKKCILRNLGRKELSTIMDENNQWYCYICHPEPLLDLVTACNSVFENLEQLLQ


Biological target: T1, HaloTag-ATRX ADD domain (163-292)
Test: peptide microarray binding signal (635 nm), min-max normalized on array (fraction of array maximum); higher = stronger binding
Settings: peptide region: Unmod H1 variant; binder concentration: 500 nM
In short: (§1)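 Triplicate spots of histone 13-mer peptide–cellulose conjugates with a Cy3 tracer were printed on nitrocellulose and probed for 1 h at 4°C with biotin-labelled HaloTag reader fusions (10 nM to 1 μM) plus streptavidin-Alexa Fluor 647 or rabbit histone antibodies (1:10,000 to 1:2,000) plus anti-rabbit Alexa 647. An Axon GenePix 4000B read the 635 nm channel. Binding signal is the spot-triplicate mean intensity after min-max scaling within each library.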

Binder	peptide microarray binding signal
KAAAASKKKPAGP [Unmod H1 variant K A A A A S K K K P A G P]	0.0113 ± 0.0013
AKAVKPKAAKPKT [Unmod H1 variant A K A V K P K A A K P K T]	0.00791 ± 0.00033
KPKTAKPKAAKPK [Unmod H1 variant K P K T A K P K A A K P K]	0.00857 ± 0.00027

Biological target: HaloTag-ING2 PHD (mouse Ing2 200-280)
Test: as above
Settings: peptide region: Unmod H1 variant; binder concentration: 100 nM
In short: as §1

Binder	peptide microarray binding signal
KAAAASKKKPAGP [Unmod H1 variant K A A A A S K K K P A G P]	0.003402 ± 3e-05
AKAVKPKAAKPKT [Unmod H1 variant A K A V K P K A A K P K T]	0.00765 ± 0.00045
KPKTAKPKAAKPK [Unmod H1 variant K P K T A K P K A A K P K]	0.00914 ± 0.00042

Biological target: anti-H3K4me3 antibody ab8580
Test: as above
Settings: peptide region: Unmod H1 variant; binder concentration: 1:2,000 dilution
In short: as §1

Binder	peptide microarray binding signal
KAAAASKKKPAGP [Unmod H1 variant K A A A A S K K K P A G P]	0.000321 ± 3.3e-06
AKAVKPKAAKPKT [Unmod H1 variant A K A V K P K A A K P K T]	0.000774 ± 2.8e-05
KPKTAKPKAAKPK [Unmod H1 variant K P K T A K P K A A K P K]	0.000736

Biological target: anti-H3K9me3 antibody ab8898
Test: as above
Settings: peptide region: Unmod H1 variant; binder concentration: 1:2,000 dilution
In short: as §1

Binder	peptide microarray binding signal
KAAAASKKKPAGP [Unmod H1 variant K A A A A S K K K P A G P]	0.000181 ± 3.4e-06
AKAVKPKAAKPKT [Unmod H1 variant A K A V K P K A A K P K T]	0.000453 ± 1.3e-05
KPKTAKPKAAKPK [Unmod H1 variant K P K T A K P K A A K P K]	0.000529 ± 1.8e-05

Biological target: T1, HaloTag-ATRX ADD domain (163-292)
Test: as above
Settings: peptide region: Unmod H2A variant; binder concentration: 50 nM
In short: as §1

Binder	peptide microarray binding signal
KGNYAERVGAGAP [Unmod H2A variant K G N Y A E R V G A G A P]	0.0103 ± 0.00041
AGLQFPVGRVHRL [Unmod H2A variant A G L Q F P V G R V H R L]	0.0745 ± 0.019

Same assay, conditions: peptide region: Unmod H2A variant; binder concentration: 500 nM

Binder	peptide microarray binding signal
KGNYAERVGAGAP [Unmod H2A variant K G N Y A E R V G A G A P]	0.0165 ± 0.00062
AGLQFPVGRVHRL [Unmod H2A variant A G L Q F P V G R V H R L]	0.0998 ± 0.058

Biological target: HaloTag-ING2 PHD (mouse Ing2 200-280)
Test: as above
Settings: peptide region: Unmod H2A variant; binder concentration: 10 nM
In short: as §1

Binder	peptide microarray binding signal
KGNYAERVGAGAP [Unmod H2A variant K G N Y A E R V G A G A P]	0.0105 ± 0.0025
AGLQFPVGRVHRL [Unmod H2A variant A G L Q F P V G R V H R L]	0.0252 ± 0.0093

Same assay, conditions: peptide region: Unmod H2A variant; binder concentration: 100 nM

Binder	peptide microarray binding signal
KGNYAERVGAGAP [Unmod H2A variant K G N Y A E R V G A G A P]	0.034 ± 0.0024
AGLQFPVGRVHRL [Unmod H2A variant A G L Q F P V G R V H R L]	0.0507 ± 0.015

Biological target: anti-H3K4me3 antibody ab8580
Test: as above
Settings: peptide region: Unmod H2A variant; binder concentration: 1:2,000 dilution
In short: as §1

Binder	peptide microarray binding signal
KGNYAERVGAGAP [Unmod H2A variant K G N Y A E R V G A G A P]	0.00546 ± 0.001
AGLQFPVGRVHRL [Unmod H2A variant A G L Q F P V G R V H R L]	0.00176 ± 0.00047

Same assay, conditions: peptide region: Unmod H2A variant; binder concentration: 1:10,000 dilution

Binder	peptide microarray binding signal
KGNYAERVGAGAP [Unmod H2A variant K G N Y A E R V G A G A P]	0.00171 ± 6.5e-05
AGLQFPVGRVHRL [Unmod H2A variant A G L Q F P V G R V H R L]	0.00793 ± 0.00092

Biological target: anti-H3K9me3 antibody ab8898
Test: as above
Settings: peptide region: Unmod H2A variant; binder concentration: 1:2,000 dilution
In short: as §1

Binder	peptide microarray binding signal
KGNYAERVGAGAP [Unmod H2A variant K G N Y A E R V G A G A P]	0.00116 ± 9.3e-05
AGLQFPVGRVHRL [Unmod H2A variant A G L Q F P V G R V H R L]	0.00307 ± 0.00038

Same assay, conditions: peptide region: Unmod H2A variant; binder concentration: 1:10,000 dilution

Binder	peptide microarray binding signal
KGNYAERVGAGAP [Unmod H2A variant K G N Y A E R V G A G A P]	0.00075 ± 2.1e-05
AGLQFPVGRVHRL [Unmod H2A variant A G L Q F P V G R V H R L]	0.00542 ± 0.00044

Biological target: T1, HaloTag-ATRX ADD domain (163-292)
Test: as above
Settings: peptide region: Unmod H1 variant; binder concentration: 50 nM
In short: as §1

Binder	peptide microarray binding signal
AKAVKPKAAKPKT [Unmod H1 variant A K A V K P K A A K P K T]	0.0116 ± 0.00013
KPKTAKPKAAKPK [Unmod H1 variant K P K T A K P K A A K P K]	0.0113 ± 0.0004

Biological target: HaloTag-ING2 PHD (mouse Ing2 200-280)
Test: as above
Settings: peptide region: Unmod H1 variant; binder concentration: 10 nM
In short: as §1

Binder	peptide microarray binding signal
AKAVKPKAAKPKT [Unmod H1 variant A K A V K P K A A K P K T]	0.00304 ± 8.9e-05
KPKTAKPKAAKPK [Unmod H1 variant K P K T A K P K A A K P K]	0.00292 ± 8.4e-05

Biological target: anti-H3K4me3 antibody ab8580
Test: as above
Settings: peptide region: Unmod H1 variant; binder concentration: 1:10,000 dilution
In short: as §1

Binder	peptide microarray binding signal
AKAVKPKAAKPKT [Unmod H1 variant A K A V K P K A A K P K T]	0.00137 ± 1.3e-05
KPKTAKPKAAKPK [Unmod H1 variant K P K T A K P K A A K P K]	0.00143 ± 2.4e-05

Biological target: anti-H3K9me3 antibody ab8898
Test: as above
Settings: peptide region: Unmod H1 variant; binder concentration: 1:10,000 dilution
In short: as §1

Binder	peptide microarray binding signal
AKAVKPKAAKPKT [Unmod H1 variant A K A V K P K A A K P K T]	0.000865 ± 9e-06
KPKTAKPKAAKPK [Unmod H1 variant K P K T A K P K A A K P K]	0.0011 ± 1.1e-05
